Experimental findings from PubChem BioAssay (Tox21) are described below.

Experiment [1] in a line: qHTS assay to identify small molecule agonists of the androgen receptor (AR) signaling pathway in the presence of an antagonist - cell viability counter screen (AID 1259379). Note: nearly all actives have a fitted effect of over 25% in size. Note: potency is the fitted concentration of half-maximal effect. The gist of the method:
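Viability counter screen: CellTiter-Fluor fluorescence, measured in the same wells as the luciferase read-out. MDA-kb2 cells, 3,000/well, with nilutamide at 3.0uM final and compounds at 15 concentrations, 16 hr at 37C, 0% CO2.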
For orientation: Quantitative high-throughput screening tests each substance at several concentrations.

A short description of experiment [2]: qHTS assay to identify small molecule agonists of the estrogen receptor beta (ER-beta) signaling pathway - cell viability counter screen (AID 1259380). Note: nearly all actives have a fitted effect of over 30% in size. Note: potency is the fitted concentration of half-maximal effect. In a few lines:
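Luminescence read-out (CellTiter-Glo, 30 min, room temp) taken in the same wells as the beta-lactamase reporter assay; ER-beta-UAS-bla HEK293T cells exposed to DMSO-dissolved compounds for 16 hr at 37C in 2% charcoal-stripped FBS medium.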

The nature of experiment [3]: qHTS assay to identify small molecule antagonists of the estrogen receptor beta (ER-beta) signaling pathway - cell viability counter screen (AID 1259382). Note: nearly all actives have a fitted effect of over 55% in size. Note: potency is the fitted concentration of half-maximal effect. The gist of the method: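 Luminescent ATP read-out (CellTiter-Glo, 30 min, RT) taken in the same wells as the bla reporter assay. HEK293T ER-beta-UAS-bla cells in 2% charcoal-stripped FBS were exposed to compounds with 1nM E2 for 16 hr at 37C.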

The target of experiment [4] is Estrogen receptor (Homo sapiens) (UniProt P03372). Briefly: qHTS assay to identify small molecule agonists of the estrogen receptor alpha (ER-alpha) signaling pathway in the presence of an antagonist (AID 1259383; calls by dose curve; note: nearly all actives have a fitted effect of over 15% in size; note: potency is the fitted concentration of half-maximal effect; for activation: top concentration of the series differs between compounds). In a few lines:
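Luciferase luminescence (ONE-Glo, 30min at room temperature) measured in VM7Luc4E2 cells after 22hr compound exposure at 15 concentrations, with 10.0nM ICI-182,780 final present; cells express endogenous ER-alpha and carry four EREs upstream of luciferase.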

Experiment [5] in a line: qHTS assay to identify small molecule agonists or antagonists of the thyroid stimulating hormone receptor (TSHR) signaling pathway - wild type cell line counter screen (AID 1259384; calls by dose curve). The gist of the method: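 Counter screen in untransfected Hek293: compounds (15-point titration, triplicate) plus phosphodiesterase inhibitor Ro20-1724 added after 18 h plating; 30 min RT. Intracellular cAMP via competitive d2/cryptate immunoassay, 1 h incubation.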

For experiment [6], the target named is Thyrotropin receptor (Homo sapiens) (UniProt P16473). The experiment in a line: qHTS assay to identify small molecule antagonists of the thyroid stimulating hormone receptor (TSHR) signaling pathway (AID 1259385; calls by dose curve; note: nearly all actives have a fitted effect of over 20% in size; note: potency is the fitted concentration of half-maximal effect). In a few lines: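 Antagonist mode: compound-treated TSHR-expressing HEK293 cells were stimulated with 1.5 ng/mL TSH (final) in presence of Ro20-1724 for 30 min at RT. HTRF cAMP detection after 1 h; each compound tested at 15 concentrations, triplicate.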

Experiment [7] is described as follows: qHTS assay to identify small molecule agonists of the estrogen receptor alpha (ER-alpha) signaling pathway in the presence of an antagonist - cell viability counter screen (AID 1259386). Note: nearly all actives have a fitted effect of over 30% in size. Note: potency is the fitted concentration of half-maximal effect. The gist of the method: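 Read-out: CellTiter-Fluor fluorescence after 1hr reagent incubation, measured in the same wells as the luciferase readout. VM7Luc4E2 cells were exposed to 15 compound concentrations with 10.0nM ICI-182,780 for 22hr at 37C.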

Experiment [8] concerns the target Progesterone receptor (Homo sapiens) (UniProt P06401). Briefly: qHTS assay to identify small molecule agonists of the progesterone receptor (PR) signaling pathway (AID 1346784; calls by dose curve; note: nearly all actives have a fitted effect of over 30% in size). The gist of the method:
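Seed PR-UAS-bla HEK 293T cells (2% charcoal-stripped FBS), incubate 6 hr at 37C; add compounds in DMSO, 16 hr at 37C; add LiveBLAzer B/G substrate, 2 hr RT; read fluorescence intensity.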

Experiment [9] has the same target. Briefly: qHTS assay to identify small molecule antagonists of the progesterone receptor (PR) signaling pathway (AID 1346795; active = well fitted inhibition curve with a large enough effect in the signal ratio in the repeat runs, not every such curve was filed as active; the % refers to the signal ratio; note: potency is the fitted concentration of half-maximal effect). The gist of the method:
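Screening used a GripTite HEK293T line with PR-responsive UAS-beta-lactamase. Cells were challenged with compound in the presence of 1 nM R5020 final for 16 hr at 37C; B/G FRET substrate, 2 hr room temperature, fluorescence.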

A short description of experiment [10]: qHTS assay to identify small molecule antagonists of the progesterone receptor (PR) signaling pathway - cell viability counter screen (AID 1346798). Note: series mostly up to about 92 µM; nearly all actives have a fitted effect of over 50% in size. In a few lines:
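Measures cytotoxicity in parallel with the PR antagonist reporter read: HEK293T PR-UAS-bla cells get compound and R5020 for 16 hr, and remaining viable cells are quantified by CellTiter-Glo luminescence.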

Experiment [11] is described as follows: qHTS assay to identify small molecule agonists of the progesterone receptor (PR) signaling pathway - cell viability counter screen (AID 1346799; calls by dose curve; note: nearly all actives have a fitted effect of over 45% in size). The gist of the method: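 Using the same plates as the PR reporter screen, HEK293T PR-UAS-bla cells received compounds for 16 hr at 37C and were then lysed with CellTiter-Glo; luminescence was read 30 min later at room temperature.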

The nature of experiment [12]: qHTS assay to identify small molecule antagonists of the TGF-beta/Smad signaling pathway - cell viability counter screen (AID 1346824). Note: nearly all actives have a fitted effect of over 50% in size. In a few lines: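 Cytotoxicity counter-screen run in the same wells as the beta-lactamase Smad reporter read: CellTiter-Glo luminescence after 30 min at room temperature. HEK 293T SBE-bla cells had 5 hr compound exposure at 37 C with TGF-beta1 (0.25 ng/mL stock).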

Experiment [13] can be described thus: qHTS assay to identify small molecule agonists of the TGF-beta/Smad signaling pathway - cell viability counter screen (AID 1346829). Note: top concentration of the series differs between compounds; nearly all actives have a fitted effect of over 45% in size. In a few lines:
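Here the cytotoxicity of library compounds is measured in SBE-bla HEK 293T cells treated for 5 hr, using CellTiter-Glo added to wells already read for the beta-lactamase reporter.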

Experiment [14] in a line: qHTS assay to identify small molecule agonists of the TGF-beta/Smad signaling pathway (AID 1346859; active = well fitted activation curve with a large enough effect in the signal ratio in the repeat runs, not every such curve was filed as active; the % refers to the signal ratio; note: series mostly up to about 77 µM). The gist of the method: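 Beta-lactamase reporter activity downstream of Smad binding elements was measured in stably transfected HEK 293T cells; compounds were incubated for 5 hr, substrate for 2 hr at room temperature.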
Experiment [15] is described as follows: Human pregnane X receptor (PXR) small molecule agonists, qHTS cell viability counter screen (AID 1346977). Note: nearly all actives have a fitted effect of over 50% in size. Note: potency is the fitted concentration of half-maximal effect. In a few lines: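 After a 5hr pre-incubation, PXR-Luc HepG2 cells received compounds plus positive control in DMSO and were kept 24hr at 37C. Cell viability was quantified by fluorescence from CellTiter-Fluor added for the final hour.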
Experiment [16] in a line: Caspase-3/7 induction in HepG2 cells by small molecules, qHTS assay (AID 1346978). Note: nearly all actives have a fitted effect of over 15% in size. The gist of the method: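 Caspase-3/7 induction was measured by Caspase-Glo 3/7 luminescence (30 min, room temperature) after a 17 hr compound exposure of wild-type HepG2 cells seeded at 2,000 per well and pre-incubated 5 hr.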
A short description of experiment [17]: Caspase-3/7 induction in CHO-K1 cells by small molecules, qHTS cell viability counter screen (AID 1346979). Note: nearly all actives have a fitted effect of over 35% in size. Note: potency is the fitted concentration of half-maximal effect. The gist of the method: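 Multiplexed with Caspase-Glo 3/7 in CHO-K1 cells, this counter screen added CellTiter-Fluor after 16hr of compound exposure and recorded fluorescence 1hr later.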
The target of experiment [18] is Androgen receptor (Homo sapiens) (UniProt P10275). The experiment in a line: qHTS assay to identify small molecule agonists of the androgen receptor (AR) signaling pathway in the presence of an antagonist (AID 1259381; calls by dose curve; note: nearly all actives have a fitted effect of over 15% in size). In a few lines:
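Luciferase read-out (ONE-Glo, 30min room temperature) in MDA-kb2 MMTV-reporter cells; agonist mode run in presence of AR antagonist nilutamide, 3.0uM final. Compounds tested as 15-point series, 16hr exposure at 37C, 0% CO2.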

The target in experiment [19] is Thyrotropin-releasing hormone receptor (Homo sapiens) (UniProt P34981). Briefly: qHTS assay to identify small molecule antagonists of the thyrotropin-releasing hormone receptor (TRHR) signaling pathway (AID 1346877; active = well fitted inhibition curve with a large enough effect in the repeat runs, not every such curve was filed as active; note: series mostly up to about 51 µM). The gist of the method: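 HEK293/TRHR cells, 18 h, 37 °C; Ca2+ dye 2 h; cpd 5 min RT; TRH 1 nM final; fluorescence read 3 min, 1 s intervals; 15 concs, triplicate.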

Experiment [20] shares this target. Briefly: qHTS assay to identify small molecule agonists of the thyrotropin-releasing hormone receptor (TRHR) signaling pathway (AID 1346891; calls by dose curve; note: potency is the fitted concentration of half-maximal effect;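 for activation: HEK293 cells expressing TRHR with calcium dye readout; series mostly up to about 58 µM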). In a few lines: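 Overnight-plated (18 h, 37 °C, 5% CO2) TRHR-Hek293 cells; 2 h calcium dye at 37 °C; compound in DMSO; 3-min kinetic fluorescence read.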

Results filed as inconclusive are left out. Active and inactive are the calls of the source. Unless noted, calls come from the whole dose curve; as a rule, active = well fitted curve in the direction sought with a large enough effect in the repeat runs; inconclusive = weak or mixed curves; inactive = no such curve, though single readings can be large; an effect the other way counts as inactive or inconclusive.

Sequence of Thyrotropin receptor (Homo sapiens) (P16473 whole entry, looked up): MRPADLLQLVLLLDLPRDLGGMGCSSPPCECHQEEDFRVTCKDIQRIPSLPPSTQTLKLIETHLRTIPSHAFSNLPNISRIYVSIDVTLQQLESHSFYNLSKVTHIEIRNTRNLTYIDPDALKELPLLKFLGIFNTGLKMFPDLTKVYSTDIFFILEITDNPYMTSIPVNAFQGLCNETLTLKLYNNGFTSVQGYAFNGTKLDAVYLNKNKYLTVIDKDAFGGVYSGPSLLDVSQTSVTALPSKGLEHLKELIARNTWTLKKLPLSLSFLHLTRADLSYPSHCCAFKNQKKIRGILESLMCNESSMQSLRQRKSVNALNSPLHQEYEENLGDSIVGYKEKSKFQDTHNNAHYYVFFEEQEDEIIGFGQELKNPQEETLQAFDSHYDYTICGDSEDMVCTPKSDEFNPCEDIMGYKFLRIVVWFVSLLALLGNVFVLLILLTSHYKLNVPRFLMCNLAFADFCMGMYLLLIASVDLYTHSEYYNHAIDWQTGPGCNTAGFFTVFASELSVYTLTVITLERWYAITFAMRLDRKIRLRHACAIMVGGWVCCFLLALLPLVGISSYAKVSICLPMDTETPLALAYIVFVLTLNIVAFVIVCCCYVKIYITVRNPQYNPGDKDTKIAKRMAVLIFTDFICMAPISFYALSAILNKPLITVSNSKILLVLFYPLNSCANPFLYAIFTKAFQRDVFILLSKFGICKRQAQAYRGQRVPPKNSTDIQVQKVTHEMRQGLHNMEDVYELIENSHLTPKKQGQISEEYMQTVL
Sequence of Estrogen receptor (Homo sapiens) (P03372 whole entry, looked up): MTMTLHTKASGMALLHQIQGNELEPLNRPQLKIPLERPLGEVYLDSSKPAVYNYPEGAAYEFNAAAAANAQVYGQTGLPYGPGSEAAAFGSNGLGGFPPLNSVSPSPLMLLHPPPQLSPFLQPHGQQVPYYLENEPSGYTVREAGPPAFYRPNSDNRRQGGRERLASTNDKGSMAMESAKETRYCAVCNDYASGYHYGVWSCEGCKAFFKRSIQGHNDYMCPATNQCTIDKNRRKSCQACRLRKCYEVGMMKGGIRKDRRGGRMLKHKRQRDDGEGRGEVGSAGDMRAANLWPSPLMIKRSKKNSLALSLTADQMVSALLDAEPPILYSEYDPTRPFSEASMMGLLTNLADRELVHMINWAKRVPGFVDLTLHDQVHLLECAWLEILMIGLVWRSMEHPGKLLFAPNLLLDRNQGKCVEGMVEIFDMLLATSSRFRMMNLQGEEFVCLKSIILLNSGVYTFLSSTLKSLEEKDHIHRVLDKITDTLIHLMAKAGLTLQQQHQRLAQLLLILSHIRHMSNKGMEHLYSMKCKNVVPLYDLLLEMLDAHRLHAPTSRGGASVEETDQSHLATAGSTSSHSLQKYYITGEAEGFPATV
Sequence of Progesterone receptor (Homo sapiens) (P06401 whole entry, looked up): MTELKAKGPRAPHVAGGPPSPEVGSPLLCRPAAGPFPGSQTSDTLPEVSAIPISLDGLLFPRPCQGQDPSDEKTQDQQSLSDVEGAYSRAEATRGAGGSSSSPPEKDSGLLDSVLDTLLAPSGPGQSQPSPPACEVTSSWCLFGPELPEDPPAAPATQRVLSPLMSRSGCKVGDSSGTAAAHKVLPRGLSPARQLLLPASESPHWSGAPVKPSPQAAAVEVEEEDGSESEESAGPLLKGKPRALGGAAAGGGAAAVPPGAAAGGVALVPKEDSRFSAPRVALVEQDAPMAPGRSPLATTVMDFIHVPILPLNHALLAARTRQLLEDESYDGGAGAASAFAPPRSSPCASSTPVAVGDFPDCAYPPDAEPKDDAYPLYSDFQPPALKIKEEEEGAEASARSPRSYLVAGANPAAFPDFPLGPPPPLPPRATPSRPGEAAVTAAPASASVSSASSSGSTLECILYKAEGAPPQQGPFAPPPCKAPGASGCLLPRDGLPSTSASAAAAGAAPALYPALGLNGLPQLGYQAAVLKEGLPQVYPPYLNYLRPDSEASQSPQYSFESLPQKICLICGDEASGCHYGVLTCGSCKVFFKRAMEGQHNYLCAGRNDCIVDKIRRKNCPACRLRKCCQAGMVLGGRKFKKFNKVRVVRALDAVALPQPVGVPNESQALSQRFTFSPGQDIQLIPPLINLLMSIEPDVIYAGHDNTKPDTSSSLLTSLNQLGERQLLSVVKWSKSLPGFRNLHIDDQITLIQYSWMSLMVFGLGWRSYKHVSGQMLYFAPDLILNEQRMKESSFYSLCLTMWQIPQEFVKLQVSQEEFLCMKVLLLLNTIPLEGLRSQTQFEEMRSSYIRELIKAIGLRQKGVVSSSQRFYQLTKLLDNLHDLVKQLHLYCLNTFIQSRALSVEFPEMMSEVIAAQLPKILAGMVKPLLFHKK
Sequence of Thyrotropin-releasing hormone receptor (Homo sapiens) (P34981 whole entry, looked up): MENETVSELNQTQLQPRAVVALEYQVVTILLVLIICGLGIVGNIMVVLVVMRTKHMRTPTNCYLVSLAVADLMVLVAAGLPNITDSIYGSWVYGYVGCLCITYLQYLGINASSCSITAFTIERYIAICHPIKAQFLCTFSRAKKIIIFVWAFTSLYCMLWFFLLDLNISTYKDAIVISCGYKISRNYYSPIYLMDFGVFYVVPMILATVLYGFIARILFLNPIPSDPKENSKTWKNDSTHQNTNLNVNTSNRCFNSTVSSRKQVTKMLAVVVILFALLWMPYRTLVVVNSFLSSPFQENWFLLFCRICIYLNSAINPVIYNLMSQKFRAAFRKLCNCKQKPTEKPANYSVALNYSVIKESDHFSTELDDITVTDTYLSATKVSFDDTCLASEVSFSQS
Sequence of Androgen receptor (Homo sapiens) (P10275 whole entry, looked up): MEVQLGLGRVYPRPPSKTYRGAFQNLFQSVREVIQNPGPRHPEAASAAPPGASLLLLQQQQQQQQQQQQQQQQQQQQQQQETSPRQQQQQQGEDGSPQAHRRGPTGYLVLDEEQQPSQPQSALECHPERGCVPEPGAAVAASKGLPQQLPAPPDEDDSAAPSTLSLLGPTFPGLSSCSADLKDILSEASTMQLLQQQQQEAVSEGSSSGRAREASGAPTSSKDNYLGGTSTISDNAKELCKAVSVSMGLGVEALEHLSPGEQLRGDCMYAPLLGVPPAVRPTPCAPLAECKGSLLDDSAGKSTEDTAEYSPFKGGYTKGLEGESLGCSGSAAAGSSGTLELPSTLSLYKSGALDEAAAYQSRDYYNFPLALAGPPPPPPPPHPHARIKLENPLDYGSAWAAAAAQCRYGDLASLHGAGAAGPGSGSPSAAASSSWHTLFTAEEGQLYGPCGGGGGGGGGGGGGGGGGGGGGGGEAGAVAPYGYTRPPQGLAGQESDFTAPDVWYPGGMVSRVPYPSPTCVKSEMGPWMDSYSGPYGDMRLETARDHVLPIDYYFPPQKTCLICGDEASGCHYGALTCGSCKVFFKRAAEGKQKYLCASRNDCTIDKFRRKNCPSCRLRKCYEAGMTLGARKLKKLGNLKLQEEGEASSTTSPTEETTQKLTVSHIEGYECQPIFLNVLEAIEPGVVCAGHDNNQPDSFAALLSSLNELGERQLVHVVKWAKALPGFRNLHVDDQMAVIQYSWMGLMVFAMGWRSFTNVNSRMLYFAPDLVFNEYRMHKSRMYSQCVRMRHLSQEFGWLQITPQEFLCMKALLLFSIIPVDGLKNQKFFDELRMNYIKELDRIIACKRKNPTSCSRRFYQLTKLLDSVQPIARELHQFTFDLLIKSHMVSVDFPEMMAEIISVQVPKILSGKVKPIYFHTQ

For `C1CCSC1`, the Potency entry in experiment [1], in experiment [2], in experiment [3], in experiment [4], in experiment [5] and in experiment [6] was “inactive” in each case. Also, the Potency result in experiment [7], in experiment [9], in experiment [10], in experiment [11], in experiment [12] and in experiment [13] was “inactive” in each case. Further, the Potency entry in [15], in experiment [16] and in experiment [17] was “inactive” each time. Also, the compound was called inactive in [8] and in experiment [14].

Take `CCN(CC)c1ccc2c(c1)Oc1cc(N(CC)CC)ccc1C21OC(=O)c2ccccc21`: the Potency in experiment [1] is 7.5 µM (active); in [2] it was 10.6 µM (active); in experiment [7], 5.31 µM (active); in [20] it was 15.1 µM (active); in experiment [15], 4.22 µM (active); in experiment [17], 2.37 µM (active). Moreover, the Potency entry in [18], in experiment [9], in experiment [10], in experiment [11], in experiment [12] and in experiment [13] was “inactive” in each case. Besides, the Potency entry in experiment [19] and in experiment [16] was “inactive” throughout. The outcome in experiment [8] and in experiment [14] was inactive.

`CCN(CC)c1ccc(N=Nc2ccccc2)cc1`: the Potency in [1] was 27.3 µM (active); in experiment [2], 17.2 µM (active); in experiment [3], 30.6 µM (active); in experiment [4], 193 nM (active); in experiment [6], 68.6 µM (active); in experiment [7] it was 30.6 µM (active). Further, the Potency was 27.3 µM (active) in experiment [15] and 48.6 µM (active) in experiment [17]. Besides, the Potency result in experiment [5], in experiment [10], in [13] and in experiment [16] was “inactive” each time. Also, the result in experiment [14] was inactive.

For the compound `CCNc1nc(NC(C)(C)C)nc(OC)n1`, the Potency entry in [1], in experiment [2], in [3], in [4], in experiment [5] and in [6] was “inactive” in each case. For the same compound, the Potency entry in [7], in [10], in [12], in [13], in experiment [19] and in experiment [20] was “inactive” throughout. The Potency result in [15], in experiment [16] and in experiment [17] was “inactive” throughout. For the same compound, the outcome in [8] and in [14] was inactive.

Regarding `Cc1ccc2n[nH]nc2c1`, the Potency entry in experiment [1], in experiment [2], in experiment [3], in experiment [4], in [5] and in [6] was “inactive” each time. Further, the Potency result in experiment [7], in experiment [9], in [10], in [12], in experiment [13] and in experiment [19] was “inactive” in each case. Further, the Potency entry in experiment [20], in experiment [15], in [16] and in experiment [17] was “inactive” throughout. Also, the compound was called inactive in experiment [8] and in experiment [14].

Consider `Oc1cccc2c(O)cccc12`, for which the Potency entry in experiment [1], in experiment [4], in experiment [7], in experiment [10], in experiment [12] and in experiment [13] was “inactive” in each case. For the same compound, the Potency entry in experiment [19], in experiment [20] and in experiment [16] was “inactive” each time. Moreover, the Potency in experiment [2] is 61.1 µM (active); in experiment [3] it was 61.1 µM (active); in experiment [9] it was 48.6 µM (active); in [17], 54.5 µM (active). Besides, the outcome in experiment [8] and in [14] was inactive.

With `Cc1cccc(C)c1C`, the Potency entry in experiment [1], in experiment [2], in experiment [3], in experiment [5], in [6] and in experiment [7] was “inactive” in each case. The Potency entry in [9], in experiment [10], in experiment [11], in experiment [12], in [13] and in [19] was “inactive” each time. For the same compound, the Potency result in experiment [20], in experiment [15], in [16] and in [17] was “inactive” throughout. Also, the compound was called inactive in experiment [8] and in experiment [14].

As to `SC1CCCCC1`, the Potency entry in experiment [1], in [2], in experiment [3], in experiment [5], in experiment [6] and in experiment [7] was “inactive” in each case. The Potency result in experiment [10], in experiment [11], in experiment [12], in experiment [13], in [19] and in experiment [20] was “inactive” throughout. In addition, the Potency result in experiment [15], in experiment [16] and in experiment [17] was “inactive” throughout. For the same compound, the outcome in experiment [8] and in experiment [14] was inactive.
